Experimental findings from PubChem BioAssay (EPA / NIEHS) are described below.

Results filed as inconclusive are left out. The source made the active and inactive calls. The calls were made as follows: active = hit-call score of the fitted dose curve at least 0.9, where 1 is the maximum; inconclusive = response in the unintended direction; inactive = score below 0.9.

Read-out in test [1]: xenobiotic metabolism (CYP1A2), CYP1A2 (gene 1544)
Put plainly: CLD_CYP1A2_24hr: CellzDirect (CLD) Gene Expression Assay for xenobiotic metabolism (CYP1A2) at 24 hours (AID 2283683). Put shortly: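 CYP1A2 mRNA induction measured by quantitative nuclease protection (chemiluminescent) in human primary hepatocytes 24 h after multi-concentration chemical dosing with daily fresh solutions. DMSO (0.2%) baseline; positive-direction fitting; morphology-based cytotoxicity noted.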

Read-out in test [2]: Cytochrome P450 3A4 (Homo sapiens) (UniProt P08684)
Put plainly: CLD_CYP3A4_24hr: CellzDirect (CLD) Gene Expression Assay for xenobiotic metabolism (CYP3A4) at 24 hours (AID 2283689). The procedure, abridged: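 CYP3A4 mRNA induction read by quantitative nuclease protection (chemiluminescence) 24 hr after dosing. Cultured human hepatocytes (two donor preparations) treated daily, vehicle 0.2% DMSO; phase-contrast morphology annotates cytotoxicity.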

Read-out in test [3]: HMG-CoA synthase (HMGCS2), HMGCS2 (gene 3158)
Put plainly: CLD_HMGCS2_24hr: CellzDirect (CLD) Gene Expression Assay for HMG-CoA synthase (HMGCS2) at 24 hours (AID 2283691). The procedure, abridged: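 qNPA with S1 nuclease digestion and chemiluminescent detection gave HMGCS2 transcript levels, fitted upward against 0.2% DMSO vehicle. Cultured human hepatocytes (two donors) received fresh compound daily and were harvested at 24 h; phase-contrast morphology flagged cytotoxicity.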

Read-out in test [4]: sulfotransferase (SULT2A), SULT2A1 (gene 6822)
As to the kind of experiment: CLD_SULT2A_24hr: CellzDirect (CLD) Gene Expression Assay for sulfotransferase (SULT2A) at 24 hours (AID 2283694).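 As to AC50: potency for increased SULT2A1 mRNA level as induction over DMSO baseline.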 Put shortly:
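mRNA is measured by qNPA: probe hybridisation, S1 nuclease digestion, chemiluminescence, in lysates from human primary hepatocytes harvested 24 h after daily dosing. Vehicle was 0.2% DMSO. Phase-contrast microscopy flagged cytotoxicity (yes/no).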

Read-out in test [5]: glucuronosyltransferase (UGT1A1), UGT1A1 (gene 54658)
Put plainly: CLD_UGT1A1_24hr: CellzDirect (CLD) Gene Expression Assay for glucuronosyltransferase (UGT1A1) at 24 hours (AID 2283696). The procedure, abridged:
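UGT1A1 transcript induction was measured by quantitative nuclease protection assay (chemiluminescence) in human hepatocyte cultures 24 h after daily fresh dosing, with 0.2% DMSO as vehicle and baseline.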

Read-out in test [6]: xenobiotic metabolism (CYP1A2), CYP1A2 (gene 1544)
Put plainly: CLD_CYP1A2_48hr: CellzDirect (CLD) Gene Expression Assay for xenobiotic metabolism (CYP1A2) at 48 hours (AID 2283703). Put shortly: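 Cytotoxicity was flagged yes/no from morphology, while CYP1A2 transcript induction was detected by qNPA chemiluminescence after a 48-hour exposure. Human primary hepatocyte cultures from separate donors received fresh dosing solutions daily over two days, with 0.2% DMSO as vehicle and baseline.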

Read-out in test [7]: Cytochrome P450 2C19 (Homo sapiens) (UniProt P33261)
Put plainly: CLD_CYP2C19_24hr: CellzDirect (CLD) Gene Expression Assay for xenobiotic metabolism (CYP2C19) at 24 hours (AID 2283687).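 Also: activity means mRNA induction above DMSO vehicle baseline.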 The procedure, abridged:
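CYP2C19 mRNA was quantified by qNPA chemiluminescence after 24 h of daily dosing of cultured human primary hepatocytes from two donors; vehicle was 0.2% DMSO, and increases over DMSO baseline were fitted.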

Read-out in test [8]: Glyceraldehyde-3-phosphate dehydrogenase (Homo sapiens) (UniProt P04406)
As to the kind of experiment: CLD_GAPDH_24hr: CellzDirect (CLD) Gene Expression Assay for Baseline Control (Glyceraldehyde 3-phosphate dehydrogenase) at 24 hours (AID 2283692). The procedure, abridged:
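GAPDH baseline-control readout: qNPA chemiluminescent mRNA signal in human primary hepatocytes harvested 24 h after daily dosing, normalised to 0.2% DMSO with positive fitting direction; cytotoxicity annotated by phase-contrast morphology.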

Read-out in test [9]: alkyl and aryl transferase (GSTA2), GSTA2 (gene 2939)
Put plainly: CLD_GSTA2_24hr: CellzDirect (CLD) Gene Expression Assay for alkyl and aryl transferase (GSTA2) at 24 hours (AID 2283693). Put shortly: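 GSTA2 transcript levels were quantified by quantitative nuclease protection assay in primary human hepatocytes 24 h after daily dosing with fresh solutions at multiple concentrations; 0.2% DMSO vehicle as baseline, cytotoxicity flagged morphologically.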

Read-out in test [10]: Broad substrate specificity ATP-binding cassette transporter ABCG2 (Homo sapiens) (UniProt Q9UNQ0)
As to the kind of experiment: CLD_ABCG2_48hr: CellzDirect (CLD) Gene Expression Assay for ABC Transporter (ABCG2) at 48 hours (AID 2283704). Put shortly:
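ABCG2 transcript measured at 48 h by quantitative nuclease protection (chemiluminescent) and fitted for increase relative to 0.2% DMSO. Hepatocyte cultures from separate donors got fresh compound daily over two days; morphology annotated cytotoxicity.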

Read-out in test [11]: ABC Transporter (ABCB1), ABCB1 (gene 5243)
Put plainly: CLD_ABCB1_48hr: CellzDirect (CLD) Gene Expression Assay for ABC Transporter (ABCB1) at 48 hours (AID 2283695). The procedure, abridged: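 ABCB1 mRNA was measured by quantitative nuclease protection assay (chemiluminescence) 48 h after dosing. Human hepatocyte cultures from two separate donors received fresh dosing solutions daily for two days, with 0.2% DMSO as vehicle. Positive-direction fit against DMSO.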

Read-out in test [12]: xenobiotic metabolism (CYP1A1), CYP1A1 (gene 1543)
Put plainly: CLD_CYP1A1_48hr: CellzDirect (CLD) Gene Expression Assay for xenobiotic metabolism (CYP1A1) at 48 hours (AID 2283705). Put shortly:
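CYP1A1 transcript measured by quantitative nuclease protection (chemiluminescent) 48 h after two daily treatments of human hepatocyte cultures, versus 0.2% DMSO. Morphology-based cytotoxicity flags accompany data; two donor preparations used.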

Read-out in test [13]: Cytochrome P450 2B6 (Homo sapiens) (UniProt P20813)
As to the kind of experiment: CLD_CYP2B6_24hr: CellzDirect (CLD) Gene Expression Assay for xenobiotic metabolism (CYP2B6) at 24 hours (AID 2283686). Put shortly: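 qNPA chemiluminescent measurement of mRNA at 24 hours in human primary hepatocyte cultures from two donor preparations, with daily fresh dosing and 0.2% DMSO vehicle as baseline. Morphology-based cytotoxicity flagged yes/no.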

Read-out in test [14]: Cytochrome P450 3A4 (Homo sapiens) (UniProt P08684)
Put plainly: CLD_CYP3A4_48hr: CellzDirect (CLD) Gene Expression Assay for xenobiotic metabolism (CYP3A4) at 48 hours (AID 2283698). Put shortly:
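CYP3A4 induction read by qNPA chemiluminescence after 48 h, with fresh dosing solutions on consecutive days, in cultured human hepatocytes (two donors). Vehicle 0.2% DMSO as baseline; microscopy-based cytotoxicity annotated yes/no alongside data.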

Read-out in test [15]: Cytochrome P450 2B6 (Homo sapiens) (UniProt P20813)
As to the kind of experiment: CLD_CYP2B6_48hr: CellzDirect (CLD) Gene Expression Assay for xenobiotic metabolism (CYP2B6) at 48 hours (AID 2283699).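 Also: actives raise transcript level above DMSO so potency reflects induction.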 The procedure, abridged:
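CYP2B6 transcript induction, read by quantitative nuclease protection (S1 digestion, chemiluminescent detection) 48 h after dosing, is fitted upward against 0.2% DMSO. Cultured human liver primary cells, two donor preparations, received fresh chemical daily over multiple concentrations.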

For orientation: AC50 means the midpoint of the concentration-response curve, whichever way the signal moves.

Sequence of Glyceraldehyde-3-phosphate dehydrogenase (Homo sapiens) (P04406 whole entry, looked up): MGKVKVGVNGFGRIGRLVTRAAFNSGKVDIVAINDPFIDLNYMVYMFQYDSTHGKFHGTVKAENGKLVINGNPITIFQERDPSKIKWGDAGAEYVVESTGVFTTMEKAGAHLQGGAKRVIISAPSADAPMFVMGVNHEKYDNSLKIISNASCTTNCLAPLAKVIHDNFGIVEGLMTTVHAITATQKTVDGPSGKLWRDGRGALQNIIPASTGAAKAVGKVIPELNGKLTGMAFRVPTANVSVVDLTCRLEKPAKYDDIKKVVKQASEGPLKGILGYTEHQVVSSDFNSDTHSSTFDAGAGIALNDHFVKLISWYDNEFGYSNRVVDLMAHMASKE
Sequence of Cytochrome P450 3A4 (Homo sapiens) (P08684 whole entry, looked up): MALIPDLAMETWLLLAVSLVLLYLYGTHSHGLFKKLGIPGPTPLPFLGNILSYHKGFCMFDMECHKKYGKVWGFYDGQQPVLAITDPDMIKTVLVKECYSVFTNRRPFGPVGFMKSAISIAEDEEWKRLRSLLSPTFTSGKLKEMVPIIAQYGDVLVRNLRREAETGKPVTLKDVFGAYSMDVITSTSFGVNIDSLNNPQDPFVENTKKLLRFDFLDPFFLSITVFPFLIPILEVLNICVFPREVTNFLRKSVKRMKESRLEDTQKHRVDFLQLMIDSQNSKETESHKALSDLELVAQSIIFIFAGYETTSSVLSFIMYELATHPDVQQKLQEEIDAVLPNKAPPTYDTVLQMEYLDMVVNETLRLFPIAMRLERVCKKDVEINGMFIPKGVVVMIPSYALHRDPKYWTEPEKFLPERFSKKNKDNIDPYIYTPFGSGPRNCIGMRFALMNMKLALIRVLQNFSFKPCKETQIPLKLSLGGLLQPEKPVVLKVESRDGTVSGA
Sequence of Cytochrome P450 2C19 (Homo sapiens) (P33261 whole entry, looked up): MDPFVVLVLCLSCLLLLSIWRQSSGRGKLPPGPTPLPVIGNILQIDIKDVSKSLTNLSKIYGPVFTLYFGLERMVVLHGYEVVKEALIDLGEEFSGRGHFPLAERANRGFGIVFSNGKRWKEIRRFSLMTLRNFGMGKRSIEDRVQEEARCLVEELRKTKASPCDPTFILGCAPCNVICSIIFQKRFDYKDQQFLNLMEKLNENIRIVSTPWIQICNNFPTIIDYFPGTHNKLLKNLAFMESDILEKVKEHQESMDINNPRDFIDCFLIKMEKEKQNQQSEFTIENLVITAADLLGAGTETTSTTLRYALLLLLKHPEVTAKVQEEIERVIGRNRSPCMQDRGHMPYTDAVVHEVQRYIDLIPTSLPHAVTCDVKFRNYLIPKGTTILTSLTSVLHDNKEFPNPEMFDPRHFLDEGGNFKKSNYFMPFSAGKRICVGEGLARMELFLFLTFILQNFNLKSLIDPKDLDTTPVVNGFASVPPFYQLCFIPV
Sequence of Broad substrate specificity ATP-binding cassette transporter ABCG2 (Homo sapiens) (Q9UNQ0 whole entry, looked up): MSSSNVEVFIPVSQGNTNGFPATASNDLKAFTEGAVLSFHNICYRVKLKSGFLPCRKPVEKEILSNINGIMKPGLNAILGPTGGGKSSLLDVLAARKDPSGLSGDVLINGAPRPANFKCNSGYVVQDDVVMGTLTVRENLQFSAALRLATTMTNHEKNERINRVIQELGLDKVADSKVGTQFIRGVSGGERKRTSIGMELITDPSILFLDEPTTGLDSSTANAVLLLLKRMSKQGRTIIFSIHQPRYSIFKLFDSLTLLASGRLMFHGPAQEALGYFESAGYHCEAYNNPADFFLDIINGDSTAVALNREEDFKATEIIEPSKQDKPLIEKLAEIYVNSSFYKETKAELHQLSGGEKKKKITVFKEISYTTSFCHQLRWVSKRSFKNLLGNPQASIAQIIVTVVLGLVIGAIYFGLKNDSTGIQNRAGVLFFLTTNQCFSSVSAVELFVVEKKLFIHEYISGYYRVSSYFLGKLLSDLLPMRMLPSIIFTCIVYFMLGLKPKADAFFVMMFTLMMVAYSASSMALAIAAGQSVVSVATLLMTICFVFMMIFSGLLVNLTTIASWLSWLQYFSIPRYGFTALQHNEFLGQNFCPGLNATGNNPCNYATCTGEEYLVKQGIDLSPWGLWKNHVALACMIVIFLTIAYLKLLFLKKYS

Regarding `CCOC(=O)C(C)OC(=O)c1cc(Oc2ccc(C(F)(F)F)cc2Cl)ccc1[N+](=O)[O-]` (stereo not drawn), the AC50 is 4.61 µM (active) in [1]; 3.19 µM (active) in [2]; 0.31 µM (active) in [3]; 3.51 µM (active) in test [4]; 2.46 µM (active) in test [5]; 20 µM (active) in test [6].
For `O=C1C2CC=CCC2C(=O)N1SC(Cl)(Cl)Cl` (stereo not drawn), the compound was called inactive in test [1], in test [7], in test [8], in [9] and in test [10].
On to `CC1(C)C(C(=O)OC(C#N)c2cccc(Oc3ccccc3)c2)C1(C)C` (stereo not drawn), for which the AC50 is 20 µM (active) in test [1], 13 µM (active) in test [2] and 5.68 µM (active) in [5]. For the same compound, the compound was called inactive in test [3], in test [9], in test [11], in [6], in [10] and in [12].
Turning to `CCCC(=NOCC)C1=C(O)CC(CC(C)SCC)CC1=O` (stereo not drawn), the concentration at half-maximal activity (AC50) in test [13] was 28.9 µM (active); in [2], 32.9 µM (active); in test [14], 20 µM (active). The compound was classed as inactive in [7], in test [8], in [11], in [5], in test [6] and in test [12].
For `COCC(C)N(C(=O)CCl)c1c(C)csc1C` (stereo not drawn), the compound was called inactive in test [9], in [4], in test [11], in [5] and in [10].
For `COCc1cnc(C2=NC(C)(C(C)C)C(=O)N2)c(C(=O)O)c1` (stereo not drawn), the compound was called inactive in test [2], in [3], in test [9], in test [4], in test [11] and in test [5]. Also, the compound was called inactive in test [6].
Turning to `CNC(=O)N(C)c1nnc(C(C)(C)C)s1`, the compound was classed as inactive in test [1], in [7], in test [2], in [9], in test [11] and in test [5]. The compound was called inactive in [6] and in test [10].
For `N#Cc1c[nH]cc1-c1cccc2c1OC(F)(F)O2`, the AC50 in [1] is 1.56 µM (active); in test [2], 4.26 µM (active); in test [15], 2.54 µM (active); in [6], 2.37 µM (active). For the same compound, the compound was called inactive in test [5].
On to `CC1(C)CON(Cc2ccccc2Cl)C1=O`, for which the outcome in test [1], in test [7], in test [8], in test [9], in [11] and in [5] was inactive. In addition, the outcome in test [6] was inactive. Besides, the AC50 in [2] is 20 µM (active); in test [14] it was 5.13 µM (active).
Take `CCC(C)n1c(=O)[nH]c(C)c(Br)c1=O` (stereo not drawn): the AC50 was 7.45 µM (active) in test [1], 11.8 µM (active) in test [6] and 8.72 µM (active) in test [12]. Moreover, the result in test [2] was inactive.
`COc1cc(OC)nc(NC(=O)NS(=O)(=O)c2ncccc2OCC(F)(F)F)n1`: the compound was called inactive in [1], in [7], in test [2], in test [11], in test [6] and in [10].
